About 3,200 (25%) of roughly 13,000 compounds showed an effect of 50% or more. This is one part of the list.
System: P. falciparum stage V gametocytes
Set-up: BacTiter-Glo ATP luminescence viability of purified stage V gametocytes in 384-well plates, per cent inhibition versus DMSO
Settings: 48 h, 5 µM; inhibitor

Point of comparison: `CCCCCCN1CCCN(Cc2cccc(C(=O)Nc3ccc(C(C)(C)C)cc3)c2)CC1` [TCMDC-135993], “% Inhibition” value -6.517%. Against it:
- CCCC(C)NC(=O)[C@H](Cc1ccccc1)NC(=O)c1ccc(O)c(-c2ccc(OC)cc2)c1 (stereo partly shown) [TCMDC-140800] — higher, 19.41%
- CN(C)CCOc1cccc(NC(=O)Nc2ccc(-c3ccccc3)cc2)c1 [TCMDC-139537] — higher, 22.41%
- CC(C)CNCc1cccc(-c2cccc(CN(CCN(C)C)C(=O)NCCc3ccccc3)c2)c1 [TCMDC-140620] — higher, 102.4%
- CC(C)CNC(=O)c1cncc(-c2ccc(CNCCCc3ccccc3)cc2)c1 [TCMDC-134247] — lower, -10.62%
- CCOC(=O)CNC(=O)N(CCN(Cc1ccccc1)C(=O)NCC(=O)OCC)Cc1ccccc1 [TCMDC-138999] — higher, 6.745%
- CN(C)CCN(C)Cc1cccc(-c2cccc(NC(=O)c3cccc(C#N)c3)c2)c1 [TCMDC-133360] — higher, 6.032%
- CC(C)CNCc1ccc(-c2cccc(CN(CCN(C)C)C(=O)NCCc3ccccc3)c2)cc1 [TCMDC-140621] — higher, 102.2%
- CC(C)CNCc1cccc(-c2ccc(CNc3ccc(C(=O)c4ccccc4)cc3)cc2)c1 [TCMDC-140728] — higher, 10.94%
- CC[C@H](C)CNC(=O)c1cncc(-c2cccc(CNCCCc3ccccc3)c2)c1 [TCMDC-134221] — higher, 19.08%
- CC(C)CNCc1cccc(-c2cccc(CN(CCN(C)C)C(=O)Nc3ccccc3)c2)c1 [TCMDC-140592] — higher, 108.6%
- CN(CC(=O)Nc1ccc(F)c(F)c1F)c1ncnc2sc(-c3ccccc3)cc12 [TCMDC-124491] — higher, 23.36%
- O=C(Nc1ccc2c(ccn2C2CCCN(Cc3cc(F)cc(F)c3F)CC2)c1)c1ccco1 (stereo not shown) [TCMDC-135087] — higher, 26.42%
- Nc1nc(N)c2cc(N(Cc3ccccc3)Cc3ccccc3)ccc2n1 [TCMDC-137850] — lower, -9.254%
- Cc1cccc2[nH]c(-c3cccc(-c4cccc(NC(=O)CNc5ccc(C(N)=O)cc5)c4)c3)nc12 [TCMDC-132165] — higher, -3.752%
- Cc1ccccc1C1CCN(c2ccc(C(=O)NC3CC3)cn2)CC1 [TCMDC-134592] — higher, 24.07%
- COc1ccc2nccc(N3CCC(CCNCc4cc5c(cn4)OCCO5)CC3)c2n1 [TCMDC-133538] — higher, 80.45%
- COc1ccc2nccc(N3CCC(CCNCc4cc5c(cn4)OCCO5)CC3)c2c1.Cl [TCMDC-133537] — higher, 9.41%
- COc1ccc2nccc(N3CCC(CCNCc4ccc5c(n4)NC(=O)CS5)CC3)c2n1 [TCMDC-141944] — higher, 32.25%
- COc1ccc2nccc(NCC3(O)CCC(NCc4cc5c(cn4)OCCO5)CC3)c2n1 (stereo not shown) [TCMDC-134312] — lower, -33.45%
- COc1ccc2nccc(N3CCC(NCCNCc4cc5c(cn4)OCCO5)C3)c2n1 (stereo not shown) [TCMDC-134650] — higher, 71.62%
- COc1ccc2nccc(N3CCC(SCCNCc4cc5c(cn4)OCCO5)C3)c2n1 (stereo not shown) [TCMDC-134286] — higher, 24.01%
- COC(=O)c1cc2cccc(NC[C@@H](C)NC[C@H](O)c3cccc(Cl)c3)c2[nH]1 [TCMDC-137770] — higher, 45%
- Clc1ccccc1CN1CCC(NCc2cccc(-n3ccnc3)c2)CC1 [TCMDC-141672] — higher, 86.45%
- c1cc(CNC2CCN(CC3CCCCC3)CC2)cc(-n2ccnc2)c1 [TCMDC-141657] — higher, 70.67%
- c1cc(CNCC2CCN(CC3CCCCC3)CC2)cc(-n2ccnc2)c1 [TCMDC-141675] — higher, 21.38%
- COc1ccc(CN2CCC(NCc3cccc(-n4ccnc4)c3)CC2)cc1 [TCMDC-141651] — higher, 14.29%
- CN(C)Cc1ccc(CNC2CCN(Cc3ccccc3Cl)CC2)cc1 [TCMDC-141671] — higher, -2.208%
- CCCCCCN1CCC(NCc2cccc(-n3ccnc3)c2)CC1 [TCMDC-141664] — higher, 11.65%
- Cc1ccc(-c2cnc3[nH]cc(-c4ccc(C(=O)O)c(C)c4)c3c2)cc1C.O=C(O)C(F)(F)F [TCMDC-136381] — higher, 18.23%
- CCCCc1cc(NCC)nc(Nc2ccc(F)cc2)n1 [TCMDC-134009] — higher, 8.286%
- Cn1cncc1-c1ccc2ncnc(Nc3ccc4c(cnn4Cc4ccccc4)c3)c2c1 [TCMDC-137781] — lower, -8.163%
- O=C(CN1CCCCC1)Nc1ccc(Nc2nccc(NCC(O)c3ccccc3)n2)cc1 (stereo not shown) [TCMDC-136469] — lower, -6.593%
- CCN(CC)CCNC(=O)c1ccc(N=Cc2c(O)[nH]c3ccc(S(=O)(=O)Cc4c(Cl)cccc4Cl)cc23)cc1 [TCMDC-135945] — higher, 35.17%
- NS(=O)(=O)c1cccc(N=Cc2c(O)[nH]c3ccc(S(=O)(=O)Cc4c(Cl)cccc4Cl)cc23)c1 [TCMDC-135947] — higher, 101.9%
- CN(CCCCNC(=O)c1ccc(-c2ccccc2)cc1)C1CCc2c(O)cccc2C1 (stereo not shown) [TCMDC-139005] — lower, -43.63%
- O=C(Nc1ccc(OC2CCN(Cc3ccc(F)cc3)CC2)cc1)c1cccs1 [TCMDC-133741] — higher, 27.9%
- Cc1ccc(-c2nc3ccccc3o2)cc1NCc1cc(Cc2ccccc2)ccc1O [TCMDC-125705] — lower, -21.71%
- Cc1cc(O)c(CN2CCN(Cc3cccs3)CC2)cc1C(C)C [TCMDC-124883] — lower, -57.78%
- CCN1CCC(N(Cc2ccc(-c3ccc(C(F)(F)F)s3)cc2)C(=O)Cn2c(CCc3cccc(F)c3F)nc(=O)c3ccccc32)CC1 [TCMDC-141282] — higher, 107.7%
- CCN1CCC(N(Cc2ccc(-c3ccc(C(F)(F)F)cc3)cc2)C(=O)CCCCn2c(CCc3cccc(F)c3F)nc(=O)c3ccccc32)CC1 [TCMDC-141321] — higher, 85.03%
- O=C(Cn1c(CCc2cccc(F)c2F)nc(=O)c2ccccc21)N(Cc1ccc(-c2ccc(C(F)(F)F)cc2)cc1)C1CCN(C2=NCCS2)CC1 [TCMDC-136537] — higher, 107.4%
- CCN1CCCC1CN(Cc1ccc(-c2ccc(C(F)(F)F)cc2)cc1)C(=O)Cn1c(CCc2cccc(F)c2F)nc(=O)c2ccccc21 (stereo not shown) [TCMDC-141061] — higher, 68.75%
